As a reminder, the Inhibition is the drop in the measured response relative to a control, in per cent. Lower therefore signals a weak effect.

Each structure is given as a SMILES string.

Holding throughout (type): functional
Test [1] concerns Plasmodium falciparum. In words: GSK_TCMDC: Inhibition of Plasmodium falciparum 3D7 in whole red blood cells, using parasite LDH activity as an index of growth. Test compounds present at 2uM.
In test [2] the test system is Plasmodium falciparum. Put plainly: GSK_TCMDC: Inhibition of Plasmodium falciparum Dd2 in whole red blood cells, using parasite LDH activity as an index of growth. Test compounds present at 2uM.
For the next test, the system named is HepG2. Put plainly: GSK_TCMDC: Percent inhibition of human HepG2 cell line. Test compounds present at 10uM.

Take `O=C(Nc1cccc(F)c1)c1ccc(C(=O)NC2CCN(CC3CCCCC3)CC2)cc1.O=C(O)C(F)(F)F`: the Inhibition was 96% in the test with Plasmodium falciparum [1], 16% in the test with Plasmodium falciparum [2] and 22% in the test with HepG2.
The corresponding values for `COc1ccc(OC)c(-c2cccc(-c3cccc(NC(=O)c4ccc([N+](=O)[O-])o4)c3)n2)c1` are 98%, 97% and 75%.
As to `CS(=O)(=O)Cc1cccc(Nc2ncc(Cl)c(Nc3cccnc3C(N)=O)n2)c1.Cl`, the Inhibition in the test with Plasmodium falciparum [1] came out at 96%; in the test on Plasmodium falciparum [2], 97%; in the test with HepG2, 56%.
As to `CCOc1c(C)cc(C(F)(F)F)cc1CNCCCNc1cc(=O)c2ccccc2[nH]1.Cl`, the Inhibition is given as 97% in the test with Plasmodium falciparum [1], 1% in the test with Plasmodium falciparum [2] and 0% with HepG2.
Consider `CC(Sc1nc2sccc2c(=O)n1C)C(=O)Nc1ccc2c(c1)OCO2` (stereo not drawn), for which the Inhibition was 100% in the test on Plasmodium falciparum [1], 100% with Plasmodium falciparum [2] and 5% with HepG2.
With `COc1ccc(OC)c(C=NNc2nc3ccccc3[nH]2)c1`, the figures for the Inhibition in the test on Plasmodium falciparum [1], in the test with Plasmodium falciparum [2] and in the test with HepG2 were 99%, 28% and 0%, respectively.
The corresponding values for `Cl.N=C(N)c1ccc(C=CC(=O)NCC(O)CNC(=O)C=Cc2ccc(C(=N)N)cc2)cc1` (stereo not drawn) are 90%, 80% and 0%.
The corresponding values for `Cc1nc(C)c(-c2ccc(C(=O)c3ccccc3)cc2)c(O)c1Br` are 95%, 96% and 0%.
Regarding `COc1ccc2nccc([C@@H](O)CN3CCC(NCc4ccc5nsnc5c4)CC3)c2c1.O=C(O)C(=O)O`, the Inhibition stood at 95% with Plasmodium falciparum [1], 64% in the test on Plasmodium falciparum [2] and 12% with HepG2.
Take `COc1ccc2nccc([C@@H](O)CN3CCC(NC(=O)c4cc5c(F)cc(F)cc5[nH]4)CC3)c2c1.CS(=O)(=O)O`: the results for the Inhibition with Plasmodium falciparum [1], in the test on Plasmodium falciparum [2] and with HepG2 were 100%, 98% and 33%, respectively.
On the same counts, the results for `CCc1ccc(CN2CCC(CN(c3ccc(N4CCOCC4)c(F)c3)S(=O)(=O)c3ccc(C(C)(C)CC)cc3)CC2)cc1.Cl` are 93%, 94% and 26%.
On the same counts, the results for `CCCCCCN(CCCCCC)CC(O)c1c(OC)ccc2ccccc12.Cl` (stereo not drawn) are 100%, 100% and 18%.
In the case of `Cc1nc(-c2ccncc2)sc1C(=O)Nc1ccc(Cl)cc1C(=O)Nc1ccc(Cl)cc1`, the Inhibition in the test with Plasmodium falciparum [1] is listed as 98%; in the test on Plasmodium falciparum [2], 47%; in the test with HepG2, 2%.
The corresponding values for `COc1ccc(O)c(C(=O)c2cc(C#N)c(=O)n(-c3ccc(Oc4ccccc4)cc3)c2)c1` are 97%, 20% and 22%.
`Cc1cccc2nc(-c3cccc(-c4cccc(NC(=O)Cc5c[nH]cn5)c4)c3)[nH]c12`: the values for the Inhibition with Plasmodium falciparum [1], with Plasmodium falciparum [2] and in the test on HepG2 were 100%, 100% and 32%, respectively.
On to `Cc1nnsc1C(=O)Nc1cccc(-c2ccc(-c3nc4ccccc4[nH]3)s2)c1`, for which the Inhibition with Plasmodium falciparum [1] was 89%; in the test on Plasmodium falciparum [2], 13%; with HepG2 it was 55%.
On to `CC1CC(NCCCNc2cc(=O)c3ccccc3[nH]2)c2c1cc(Cl)c(Cl)c2Cl` (stereo not drawn), for which the Inhibition turned out to be 98% in the test on Plasmodium falciparum [1], 70% in the test with Plasmodium falciparum [2] and 1% in the test on HepG2.
On the same counts, the results for `Cc1c(S(=O)(=O)Nc2ccc3nccc(N4CC(C)NC(C)C4)c3c2)sc2ccc(Cl)cc12.Cl` (stereo not drawn) are 92%, 0% and 0%.
The corresponding values for `Nc1nc(O)c2cc(CN(C=O)c3ccc(C(=O)N[C@@H](CCC(=O)O)C(=O)O)cc3)ccc2n1` are 93%, 94% and 0%.
With `CC(C)(CNC(=O)[C@H]1CCCCN1)c1nc(-c2ccc(Cl)c(O)c2)c(-c2ccncc2)[nH]1.Cl`, the Inhibition is on record as 98% in the test with Plasmodium falciparum [1], 98% in the test with Plasmodium falciparum [2] and 6% in the test on HepG2.
Consider `CN1CCN(c2ccc(Cl)cc2NC(=O)C2COc3ccccc3O2)CC1` (stereo not drawn), for which the figures for the Inhibition in the test with Plasmodium falciparum [1], in the test with Plasmodium falciparum [2] and in the test with HepG2 were 99%, 44% and 2%, respectively.
For `COc1cc(Cc2cnc(N)nc2N)ccc1OCc1ccc(-c2ccccc2C#N)cc1`, the figures for the Inhibition in the test with Plasmodium falciparum [1], with Plasmodium falciparum [2] and in the test with HepG2 were 93%, 3% and 32%, respectively.
As for `CCCCCCCNC(=O)NCC1CCCN(CCCCCNC(=O)/C=C/c2ccc(Cl)c(Cl)c2)C1` (stereo not drawn), the figures for the Inhibition with Plasmodium falciparum [1], in the test with Plasmodium falciparum [2] and with HepG2 were 86%, 7% and 98%, respectively.
`COc1ccccc1-c1ccc2nnc(SCC(=O)Nc3ccc4c(c3)OCCO4)n2n1`: the Inhibition in the test on Plasmodium falciparum [1] came to 99%; with Plasmodium falciparum [2], 5%; in the test on HepG2, 9%.
The corresponding values for `Cc1ccc(-c2cc(C(=O)Nc3ccc(S(=O)(=O)N4CC(C)OC(C)C4)cc3)[nH]n2)c(O)c1` (stereo not drawn) are 91%, 98% and 16%.
The corresponding values for `Clc1ccc2c(NCc3ccc4c(c3)OCO4)ccnc2c1` are 100%, 97% and 6%.
On the same counts, the results for `O=C(O)/C=C\C(=O)O.c1ccc(COc2ccnc(NCCCOc3cccc(CN4CCCCC4)c3)c2)cc1` are 100%, 51% and 22%.
With `Cc1ccc(-c2noc(=O)n2CC(=O)Nc2ccccc2-c2ccccc2)cc1`, the Inhibition is 100% in the test on Plasmodium falciparum [1], 86% in the test with Plasmodium falciparum [2] and 0% with HepG2.
As to `COc1ccc2nccc(N3CCC(SCCNCc4ccc5c(n4)NC(=O)CS5)C3)c2n1.Cl` (stereo not drawn), the Inhibition is 95% with Plasmodium falciparum [1], 100% in the test with Plasmodium falciparum [2] and 34% with HepG2.
On the same counts, the results for `O=C(Nc1ccc2c(c1)OCO2)c1cc(-c2cccnc2)nc2ccc(Cl)cc12` are 89%, 41% and 9%.
On the same counts, the results for `O=C(Nc1cccc(-c2cccc(-c3nc4cc(F)ccc4[nH]3)c2)c1)c1ccoc1` are 98%, 35% and 36%.

The record behind these values is ChEMBL document CHEMBL1157539, “Thousands of chemical starting points for antimalarial lead identification” (Nature, 2010).
